Measured values: PubChem BioAssay (NCATS)
Results filed as inconclusive are left out. Unmarked numbers belong to inactive results. Calls of active or inactive are those of the source. Calls follow the shape of the dose curve; as a rule, active = well fitted inhibition curve with a large enough effect; inconclusive = small, poorly fitted or top-dose-only effect; inactive = flat fitted curve, though single readings scatter. Peptide text beside a SMILES is read from it.

The compounds below were run on CP335 (assay: qHTS profiling for inhibitors of Plasmodium falciparum proliferation (AID 504749; also: nearly all actives have a fitted effect of over 60% in size;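 as to activity, negative = inhibition: 0% = DMSO vehicle and full inhibition = artemisinin control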)). Details: P. falciparum in erythrocytes, SYBR Green DNA, 72 h; series mostly up to 12.8 µM; activity, negative = inhibition: at the top concentration.
How it was run: (§1)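 Parasite proliferation within erythrocytes, 72 h exposure. Endpoint: SYBR Green I fluorescence after overnight lysis at room temperature. Controls: 0.29 uM artemisinin, DMSO.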
Potency is read from the fitted curve at half-maximal effect.

| SMILES | activity, negative = inhibition | Potency |
| --- | --- | --- |
| CN(C)CCCOC1C(C(O)CO)OC2OC(C)(C)O[C@@H]21 (some centres not stated) | 4.95% [at 28.7 µM] |  |
| CCC(C)C(=O)OC1CCC=C2C=CC(C)C(CCC3CC(O)CC(=O)O3)[C@@H]21 (some centres not stated) | -14.7% [at 28.7 µM] |  |
| CC(=O)OC1CCC2C3CCc4cc(O)ccc4C3CCC12C (configuration not stated) | 3.88% [at 28.7 µM] |  |
| CC[C@@]12CCCN3CCc4c(n(c5ccccc45)[C@](O)(C(=O)OC)C1)C32 (some centres not stated) | -19.4% [at 28.7 µM] |  |
| NC(C(=O)O)[C@@H]1CC(Cl)=NO1 (some centres not stated) |  | 1200 nM (active) |
| CN1CC(=O)N=C1N | 2.8% [at 28.7 µM] |  |
| OCC1OC([S-])[C@H](O)C(O)C1O.[Au+] (some centres not stated) | -3.86% [at 28.7 µM] |  |
| CC(C)C1CCC(C(=O)NC(Cc2ccccc2)C(=O)O)CC1 (configuration not stated) | 2.76% [at 28.7 µM] |  |
| CCC(CCC(C)C1CCC2C3CC=C4CC(O)CC[C@@]4(C)C3CC[C@@]12C)C(C)C (some centres not stated) | 2.52% [at 28.7 µM] |  |
| C[C@]12CCC(=O)C=C1CCC1C2C(=O)C[C@]2(C)C1CC[C@]2(O)C(=O)CO (some centres not stated) | 4.15% [at 28.7 µM] |  |
| OCC1O[C@H](OC2C(CO)O[C@@](O)(CO)C2O)C(O)C(O)C1O (some centres not stated) | 9.78% [at 28.7 µM] |  |
| CC1(C)OC2CO[C@]3(COS(N)(=O)=O)OC(C)(C)OC3C2O1 (some centres not stated) | 5.55% [at 28.7 µM] |  |
| CC1(C)OC2CC(=O)OC[C@@]23C1CC(=O)[C@]1(C)C3CC[C@@]2(C)C(c3ccoc3)OC(=O)C3O[C@@]321 (some centres not stated) | 2.01% [at 28.7 µM] |  |
| CCOC(=O)C1=CC(OC(CC)CC)C(NC(C)=O)C(N)C1 (configuration not stated) | 5.26% [at 28.7 µM] |  |
| COC1C=CO[C@@]2(C)Oc3c(C)c(O)c4c(O)c(c5c(nc6cc(C)ccn65)c4c3C2=O)NC(=O)/C(C)=C\C=CC(C)C(O)[C@@H](C)C(O)C(C)[C@@H](OC(C)=O)C1C (some centres not stated) |  | 13500 nM (active) |
| COC(=O)C(Cc1ccccc1)NC(=O)C(N)CC(=O)O (stereo not drawn) (H-Asp-Phe-OMe; configuration not given here) | 5.72% [at 28.7 µM] |  |
| C[C@]12C=CC(=O)C=C1CCC1C2C(O)C[C@]2(C)C1CC[C@]2(O)C(=O)CO (some centres not stated) | 8.18% [at 28.7 µM] |  |

| SMILES | activity, negative = inhibition | Potency |
| --- | --- | --- |
| CC1(C)S[C@H]2C(NC(=O)[C@@H](N)c3ccc(O)cc3)C(=O)N2[C@@H]1C(=O)O (some centres not stated) | 3.65% [at 28.7 µM] |  |
| CC(C)=CCC[C@](C)(O)C1CC=C(C)CC1 (some centres not stated) | -0.151% [at 28.7 µM] |  |
| C[C@]1(c2ccccc2)OC(C(=O)O)=CC1=O | 0.415% [at 28.7 µM] |  |
| CC(=O)N[C@H](CC(C)C)C(=O)O | -0.729% [at 28.7 µM] |  |
| COc1ccc2cc(C(C)CO)ccc2c1 (configuration not stated) | 2.81% [at 28.7 µM] |  |
| COC1C=CO[C@@]2(C)Oc3c(C)c(O)c4c(O)c(c(C=NN5CCN(C)CC5)c(O)c4c3C2=O)NC(=O)/C(C)=C\C=CC(C)C(O)[C@@H](C)C(O)C(C)[C@H](OC(C)=O)C1C (some centres not stated) |  | 953 nM (active) |
| CC1CCC(C(C)C)C(=O)C1 (configuration not stated) | 6.29% [at 28.7 µM] |  |
| CNC1CC(N)[C@H](O)[C@@H](O[C@@H]2OC(CO)C3OC4(OC(C(N)CO)C(O)C(O)C4O)O[C@@H]3[C@H]2O)C1O (some centres not stated) | 2.11% [at 28.7 µM] |  |
| CCCC(=O)O[C@]1(C(=O)CO)CCC2[C@@H]3CCC4=CC(=O)CC[C@]4(C)C3C(O)C[C@]21C (some centres not stated) | -1.92% [at 28.7 µM] |  |
| CC(=O)[C@]1(O)CCC2C3C=C(Cl)C4=CC(=O)C5CC5[C@@]4(C)C3CC[C@]21C (some centres not stated) | -2.61% [at 28.7 µM] |  |
| CC(=O)N[C@@H]1C(O)OC(CO)C(O)C1O (some centres not stated) | 0.0588% [at 28.7 µM] |  |
| C/C1=C2N=C(/C=C3N=C(/C(C)=C4\[N-]C(C)(C5N=C1C(C)(CCC(=O)NCC(C)OP(=O)([O-])O[C@H]1C(O)C(n6cnc7cc(C)c(C)cc76)O[C@@H]1CO)C5CC(N)=O)C(C)(CC(N)=O)C4CCC(N)=O)C(C)(CC(N)=O)C\3CCC(N)=O)C(C)(C)C/2CCC(N)=O.[CH2-]C1OC(n2cnc3c(N)ncnc32)C(O)C1O.[Co] (some centres not stated) | 4.95% [at 28.7 µM] |  |
| O=C1OC(CO)C(O)C(O)C1O (configuration not stated) | 1.41% [at 28.7 µM] |  |
| CNC1C(OC2C(O[C@@H]3C(O)C(O)[C@@H](N=C(N)N)C(O)C3N=C(N)N)OC(C)[C@@]2(O)CO)OC(CO)C(O)C1O (some centres not stated) | -2.12% [at 28.7 µM] |  |
| COc1cc(C2c3cc4c(cc3C(O[C@@H]3OC5COC(c6cccs6)OC5C(O)C3O)C3COC(=O)C23)OCO4)cc(OC)c1O (some centres not stated) |  | 1690 nM (active) |
| Nc1nc2ncc(CNc3ccc(C(=O)NC(CCC(=O)O)C(=O)O)cc3)nc2c(=O)[nH]1 (configuration not stated) | 2.21% [at 28.7 µM] |  |

Each compound was assayed on DFO2036 in the same assay as above. Details: P. falciparum in erythrocytes, SYBR Green DNA, 72 h; series mostly up to 12.8 µM; activity, negative = inhibition: at the top concentration.
How it was run: as §1

| SMILES | activity, negative = inhibition |
| --- | --- |
| CN(C)CCCOC1C(C(O)CO)OC2OC(C)(C)O[C@@H]21 (some centres not stated) | 12.3% [at 28.7 µM] |
| CCC(C)C(=O)OC1CCC=C2C=CC(C)C(CCC3CC(O)CC(=O)O3)[C@@H]21 (some centres not stated) | 14% [at 28.7 µM] |
| CC(=O)OC1CCC2C3CCc4cc(O)ccc4C3CCC12C (configuration not stated) | 10.9% [at 28.7 µM] |
| CC[C@@]12CCCN3CCc4c(n(c5ccccc45)[C@](O)(C(=O)OC)C1)C32 (some centres not stated) | 6.46% [at 28.7 µM] |
| CN1CC(=O)N=C1N | 4.35% [at 28.7 µM] |
| OCC1OC([S-])[C@H](O)C(O)C1O.[Au+] (some centres not stated) | -0.5% [at 28.7 µM] |
| CC(C)C1CCC(C(=O)NC(Cc2ccccc2)C(=O)O)CC1 (configuration not stated) | 4.41% [at 28.7 µM] |
| CCC(CCC(C)C1CCC2C3CC=C4CC(O)CC[C@@]4(C)C3CC[C@@]12C)C(C)C (some centres not stated) | 4.86% [at 28.7 µM] |
| C[C@]12CCC(=O)C=C1CCC1C2C(=O)C[C@]2(C)C1CC[C@]2(O)C(=O)CO (some centres not stated) | 8.36% [at 28.7 µM] |
| OCC1O[C@H](OC2C(CO)O[C@@](O)(CO)C2O)C(O)C(O)C1O (some centres not stated) | 3.34% [at 28.7 µM] |
| CC1(C)OC2CC(=O)OC[C@@]23C1CC(=O)[C@]1(C)C3CC[C@@]2(C)C(c3ccoc3)OC(=O)C3O[C@@]321 (some centres not stated) | 2.57% [at 28.7 µM] |
| CCOC(=O)C1=CC(OC(CC)CC)C(NC(C)=O)C(N)C1 (configuration not stated) | 1.54% [at 28.7 µM] |
| COC(=O)C(Cc1ccccc1)NC(=O)C(N)CC(=O)O (stereo not drawn) (H-Asp-Phe-OMe; configuration not given here) | 8.3% [at 28.7 µM] |
| C[C@]12C=CC(=O)C=C1CCC1C2C(O)C[C@]2(C)C1CC[C@]2(O)C(=O)CO (some centres not stated) | 15.8% [at 28.7 µM] |
| CC1(C)S[C@H]2C(NC(=O)[C@@H](N)c3ccc(O)cc3)C(=O)N2[C@@H]1C(=O)O (some centres not stated) | -3.76% [at 28.7 µM] |
| COc1ccc2cc(C(C)CO)ccc2c1 (configuration not stated) | 13.2% [at 28.7 µM] |
| CC1CCC(C(C)C)C(=O)C1 (configuration not stated) | 4.2% [at 28.7 µM] |
| CNC1CC(N)[C@H](O)[C@@H](O[C@@H]2OC(CO)C3OC4(OC(C(N)CO)C(O)C(O)C4O)O[C@@H]3[C@H]2O)C1O (some centres not stated) | 2.51% [at 28.7 µM] |
| CCCC(=O)O[C@]1(C(=O)CO)CCC2[C@@H]3CCC4=CC(=O)CC[C@]4(C)C3C(O)C[C@]21C (some centres not stated) | 19.9% [at 28.7 µM] |
| CC(=O)[C@]1(O)CCC2C3C=C(Cl)C4=CC(=O)C5CC5[C@@]4(C)C3CC[C@]21C (some centres not stated) | -5.01% [at 28.7 µM] |
| CC(=O)N[C@@H]1C(O)OC(CO)C(O)C1O (some centres not stated) | 7.97% [at 28.7 µM] |
| C/C1=C2N=C(/C=C3N=C(/C(C)=C4\[N-]C(C)(C5N=C1C(C)(CCC(=O)NCC(C)OP(=O)([O-])O[C@H]1C(O)C(n6cnc7cc(C)c(C)cc76)O[C@@H]1CO)C5CC(N)=O)C(C)(CC(N)=O)C4CCC(N)=O)C(C)(CC(N)=O)C\3CCC(N)=O)C(C)(C)C/2CCC(N)=O.[CH2-]C1OC(n2cnc3c(N)ncnc32)C(O)C1O.[Co] (some centres not stated) | 0.0083% [at 28.7 µM] |
| CNC1C(OC2C(O[C@@H]3C(O)C(O)[C@@H](N=C(N)N)C(O)C3N=C(N)N)OC(C)[C@@]2(O)CO)OC(CO)C(O)C1O (some centres not stated) | -3.15% [at 28.7 µM] |
| Nc1nc2ncc(CNc3ccc(C(=O)NC(CCC(=O)O)C(=O)O)cc3)nc2c(=O)[nH]1 (configuration not stated) | 8.68% [at 28.7 µM] |
